In PubChem BioAssay (NCI):
Values joined by “and” are separate entries in the source; they are usually repeats but may differ in a detail not shown here. Equal values may be shown once. About 83,000 compounds went through this panel and 20% of them were active in at least one assay; those are over-represented in the sample as a whole.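 The endpoint reported here, percent growth, reads 100 for growth as untreated, 0 for no net growth and -100 for all cells dead.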 A number with no mark means an inactive call. Active and inactive are the calls of the source. How the source made its calls: active means growth percent below 10; inactive means the rest.

The compounds below were run on MDA-MB-468 breast (assay: NCI-60 one-dose screen, 48 h (100 = growth as untreated, 0 = no growth, -100 = all killed)). Settings: 10 µM unless noted.

| SMILES | growth |
| --- | --- |
| COc1cc2nc(Nc3cccc(NC(C)=O)c3)nc(N)c2cc1OC | 88.8% |
| CC(=C(c1ccc(OCCN(C)C)cc1)c1ccc(OCCN(C)C)cc1)c1ccc(Cl)cc1 | -81.1% (active) |
| Nc1cc(-c2c[nH]c3ccc(Br)cc23)nc2cc(-c3c[nH]c4ccc(Br)cc34)nn12 | -4.03% (active) |
| N#Cc1c(-c2ccccc2)cc(-c2ccccc2)n(CCCCCC(=O)Nc2ccccc2N)c1=O | 62.8% |
| Cc1oc2nc[nH]c(=O)c2c1C(=O)/C=C/c1ccc(Cl)cc1 | 10.6% |
| Cc1nc(N)sc1-c1ccnc(Nc2ccc(N3CCOCC3)cc2)n1 | 34.1% |
| CC(C)C1=NOC(=O)C1=Cc1cn(-c2ccccc2)nc1-c1cccc([N+](=O)[O-])c1 | 86.6% |
| CC1(C)CC[C@]2(C(=O)N3CCNCC3)CC[C@]3(C)C(=CC[C@@H]4[C@@]5(C)CCC(=O)C(C)(C)[C@@H]5CC[C@]43C)[C@@H]2C1 | 105% |
| COc1cc(-c2nc(C(=O)NCC(=O)O)nn2-c2ccc(Cl)cc2)cc(OC)c1OC | 113% |
| Fc1cccc(COc2ccc(Nc3ncnc4onc(-c5ccccc5)c34)cc2)c1 | 9.54% (active) |
| O=CNc1cc(Cl)cc(Cl)c1 | 103% |
| COC(=O)c1ccc(=O)oc1 | 105% |
| COc1cc2nc(-c3ccc(Cl)cc3)cc(OCCCN3CCC(O)CC3)c2cc1OC | 52.9% |
| Nc1nc(N)c2cc(NCc3ccc(Cl)c(Cl)c3)ccc2n1 | -84.7% (active) |
| COc1cccc(-c2cc(-c3cccc(Cl)c3)c(C#N)c(=O)[nH]2)c1 | 70.1% |
| O=S(=O)(NCCCNc1cc(-c2cn(-c3ccccc3)nc2-c2cccc(O)c2)ccn1)c1ccccc1 | 4.3% (active) |
| C#CCNC1CCC(c2csc(C#C)n2)=C1C (stereo not given) | 58.9% |
| C=CCn1cc(-c2nc3ccccc3s2)c2cc(-c3ccc4c5c(cccc35)C(=O)N(CCO)C4=O)ccc21 | 96% |
| COc1ccc(-c2nnc(SC/C(=N\O)c3ccccc3)o2)cc1 | 97% |
| FC(F)(F)c1cccc(CNC2CCN(CCc3ccccc3)CC2)c1 | 87.2% |

| SMILES | growth |
| --- | --- |
| O=C(O)COc1ccc(OCC(=O)O)cc1 | 2.23% (active) |
| C=C1C(=O)O[C@H]2[C@H]1CC/C(COC(=O)CCCCCCC(=O)OC/C1=C/CC[C@@]3(C)O[C@H]3[C@H]3OC(=O)C(=C)[C@@H]3CC1)=C\CC[C@@]1(C)O[C@@H]21 | -23.9% (active) |
| Nc1c(Cl)cc(N=Nc2ccccc2)cc1Cl | -61.3% (active) |
| C=C(CN1CC=CCC1)[C@@H]1CC[C@]2(C(=O)OC)CC[C@]3(C)[C@H](CC[C@@H]4[C@@]5(C)CC[C@H](OC(C)=O)C(C)(C)[C@@H]5CC[C@]43C)[C@@H]12 | 55.6% |
| c1ccc(CCn2nnc3c(Nc4ccc(N5CCOCC5)cc4)ncnc32)cc1 | 76% |
| CCCCCCCCCCCCCC[n+]1ccc(C(N)=O)cc1 | -40.6% (active) |
| COc1ccc(NC(=O)Nc2ccccc2CNc2nc(Nc3ccc(OCCN4CCCC4)cc3)ncc2Cl)cc1 | -43.5% (active) |
| Cn1c(NCCc2ccc(O)c(O)c2)nc2c1c(=O)n(Cc1ccc(Br)cc1)c(=O)n2C | 43.3% |
| O=C(N/N=C/c1cccc(O)c1)c1ccccc1Nc1cccc(C(F)(F)F)c1 | 27% |
| C/C(=C\CCc1ccoc1)CC/C=C(\C)CCCN1CCOCC1 | 5.68% (active) |
| COC(=O)N[C@H]1CCc2cc(OC)c(OC)c(OC)c2-c2ccc(SC)c(=O)cc21 | -32% (active) |
| COc1cc(-c2nn(-c3cccc(NC(=O)c4ccccc4)c3)cc2-c2ccncc2)ccc1Cl | -19.7% (active) |
| COc1ccc(OC)c(NC2=C(SCCc3ccccc3)C(=O)c3ccccc3C2=O)c1 | 65.7% |
| OC(c1cc(-c2ccc(C(F)(F)F)cc2)nc(C(F)(F)F)c1)C1CCCCN1 (stereo not given) | -88.4% (active) and -89.6% (active) and -76.3% (active) |
| O=C(Cn1cc(CN2C(=O)c3ccc([N+](=O)[O-])cc3C2=O)nn1)Nc1ccc(F)cc1Cl | 97.9% |
| Nc1cc(N)c(S(=O)(=O)O)cc1N=Nc1cc([N+](=O)[O-])ccc1O | 102% |
| CC(=O)c1c[nH]c2ccccc12 | 104% |
| O=C(O)c1ccc([N+](=O)[O-])cc1S(=O)(=O)O | 98.6% |
| CCCC/C(=N\N=C(N)N)c1ccc(F)cc1 | -12.3% (active) |
| CCOC(=O)C1=C(C)NC(SCc2nnc(-c3ccc(Cl)cc3)o2)=NC1c1ccc(Br)cc1 (stereo not given) | 58.2% |
